Data published in PubChem BioAssay (NCI).
Compounds without any hit were thinned out: in the full panel of roughly 83,000, 20% have a hit.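 Values shown are percent growth following 48 h exposure of cells in 96-well plates to a single concentration of compound; below 10 was considered active.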 Values without a mark were called inactive. Activity calls are given as the source filed them.

Experiments:
Test in all cases: NCI-60 one-dose screen, 48 h (100 = growth as untreated, 0 = no growth, -100 = all killed)
DU-145 prostate = conditions: 10 µM unless noted
K-562 leukemia = conditions: 10 µM unless noted
MALME-3M melanoma = conditions: 10 µM unless noted
MDA-MB-231 breast = conditions: 10 µM unless noted
RXF 393 renal = conditions: 10 µM unless noted
SF-268 CNS = conditions: 10 µM unless noted
SF-295 CNS = conditions: 10 µM unless noted
SF-539 CNS = conditions: 10 µM unless noted
UACC-257 melanoma = conditions: 10 µM unless noted
M14 melanoma = conditions: 10 µM unless noted
HCT-15 colon = conditions: 10 µM unless noted
HT29 colon = conditions: 10 µM unless noted
SNB-75 CNS = conditions: 10 µM unless noted
SNB-19 CNS = conditions: 10 µM unless noted
U251 CNS = conditions: 10 µM unless noted
PC-3 prostate = conditions: 10 µM unless noted
UACC-62 melanoma = conditions: 10 µM unless noted
LOX IMVI melanoma = conditions: 10 µM
SK-MEL-28 melanoma = conditions: 10 µM unless noted
SK-MEL-5 melanoma = conditions: 10 µM unless noted

Structure (SMILES)	growth (DU-145 prostate)	growth (K-562 leukemia)	growth (MALME-3M melanoma)	growth (MDA-MB-231 breast)	growth (RXF 393 renal)	growth (SF-268 CNS)	growth (SF-295 CNS)	growth (SF-539 CNS)	growth (UACC-257 melanoma)	growth (M14 melanoma)	growth (HCT-15 colon)	growth (HT29 colon)	growth (SNB-75 CNS)	growth (SNB-19 CNS)	growth (U251 CNS) [%]	growth (PC-3 prostate)	growth (UACC-62 melanoma)	growth (LOX IMVI melanoma)	growth (SK-MEL-28 melanoma)	growth (SK-MEL-5 melanoma)
CCOc1ccc(C(=O)O)cc1	112%	115%	118%	112%	105%	110%	94.6%	106%	104%	97.5%	95.7%	103%	89.2%	112%	103	91.2%	104%	98.7%	105%	
ClCc1cccc2c(CCl)cccc12	32.6%	79.2%	90.6%	92.3%	61%	64.3%	58.6%	61.6%	70%	25.8%	73.8%	71.1%	88%	70.4%		65.9%	64%	-51.8% (active)	83.7%	77.6%
Cc1ccc2nc(-c3ccc(N=Cc4ccccc4O)cc3)sc2c1	96.8%	84.8%	90.3%	62.2%	83.4%	97.7%	109%	89.3%	78.8%	78.4%	80.1%	93.4%	47.4%	92.3%	91.6		84.7%	86.9%	110%	109%
CCCCCCCCCCC(=O)CCCCCCCCCC	111%	103%	99.1%	119%	113%	108%	93.7%	98.1%	101%	99.9%	99.7%	104%	95.9%	109%		97.8%	105%	94.6%	106%	102%
c1ccc2c(NCCCN3CCN(CCCNc4c5ccccc5nc5ccccc45)CC3)c3ccccc3nc2c1	-63.4% [100 µM] (active)	-10.1% [100 µM] (active)	-69.7% [100 µM] (active)	-40.3% [100 µM] (active)	-90.3% [100 µM] (active)	-34.9% [100 µM] (active)	-48.1% [100 µM] (active)	-79.2% [100 µM] (active)	-36.4% [100 µM] (active)	-81% [100 µM] (active)	2.79% [100 µM] (active)	-37.3% [100 µM] (active)	-91% [100 µM] (active)	-21.1% [100 µM] (active)		-33.1% [100 µM] (active)	-88.5% [100 µM] (active)		-72.3% [100 µM] (active)	-70.3% [100 µM] (active)
COc1cc(CC#N)c([N+](=O)[O-])cc1OC	109%	94.8%	111%	99.9%	112%	103%	110%	102%	103%	109%	116%	108%	107%	109%	95.8		99.8%	102%	107%	
CCCC1OC(c2ccco2)OCC1CC (centres undefined)	104%	105%	118%	102%	136%	101%	105%	106%	93.1%	102%	97.2%	103%	84.2%	98.2%	94.8	92.5%	91.7%	95.1%	113%	
O=c1cc(Cl)nc2ccccn12	110%	110%	117%	120%	106%	112%	106%	102%	107%	107%	109%	111%	109%	103%		96.7%	117%	103%	101%	105%
C=CC(C)C(C)(C)O (centres undefined)	105%	94%	107%	103%	105%	95.3%	102%	105%	109%	102%	104%	101%	101%	109%	103		102%	99.2%	113%	107%
